Inconclusive results are not listed. Entries that show only a call come without a potency. Values without a mark were called inactive. Calls of active or inactive are those of the source. Calls come from the whole dose curve; as a rule, active = well fitted inhibition curve with a large enough effect; inconclusive = small, poorly fitted or top-dose-only effect; inactive = flat fitted curve, though single readings scatter.

The target of this assay is Glutathione peroxidase 1 (Homo sapiens) (UniProt P07203). Briefly: Primary qHTS Assay for Inhibitors of Recombinant Selenoprotein Glutathione Peroxidase 1 (GPX1) (AID 1845191). Note: nearly all actives have a fitted effect of over 65% in size. The conditions noted are these: recombinant GPX1, GR-coupled NADPH fluorescence, 15 min; series mostly up to 48.8 µM; activity, negative = inhibition: at the top concentration. The essentials: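 GPX1 10 nM, GR 100 nM, GSH 1 mM, NADPH 0.5 mM, CHP 0.5 mM (final). 30-min cpd preincubation, RT. Ex340/Em450 read t=0, t=15 min.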
Glutathione peroxidase 1 (Homo sapiens), sequence (P07203 whole entry, looked up): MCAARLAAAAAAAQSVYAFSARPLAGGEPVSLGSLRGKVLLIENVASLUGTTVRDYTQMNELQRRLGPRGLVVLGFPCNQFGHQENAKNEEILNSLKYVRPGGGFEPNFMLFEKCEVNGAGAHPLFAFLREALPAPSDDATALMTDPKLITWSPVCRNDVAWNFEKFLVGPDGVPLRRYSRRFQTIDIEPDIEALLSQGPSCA
(qHTS replaces the single test concentration by a dilution series.)
`CN(C)S(=O)(=O)c1ccc2c(c1)/C(=C/c1cc3c([nH]1)CCCC3)C(=O)N2`: the Potency entry is “inactive”. Regarding `O=C(O)C1=CCNCC1`, the “activity, negative = inhibition” value is -3.27%. For the molecule `CN1C2CCC1CC(OC(c1ccccc1)c1ccccc1)C2` (stereo not drawn), the “activity, negative = inhibition” value was -3.22%. Take `CNc1cc(NS(=O)(=O)c2ccc(N)cc2)nc(NC)n1`: the “activity, negative = inhibition” value is -14.3%. On to `CN1CCc2cc(Cl)c(O)cc2[C@@H](c2ccccc2)C1`, for which the result was inactive.

Take `N#Cc1cc([N+](=O)[O-])c2sc(C(N)=O)[n+]([O-])c2c1`: the “activity, negative = inhibition” value was -6.17%.

As for `N=S(=O)(O)Cc1noc2ccccc12`, the outcome was inactive.

Regarding `CC(=O)[C@H]1CCC2C3CC=C4C[C@@H](OS(=O)(=O)O)CC[C@]4(C)C3CC[C@@]21C` (stereo partly drawn), the “activity, negative = inhibition” value was -18.2%. On to `c1ccc(C2CN3CCSC3=N2)cc1` (stereo not drawn), for which the Potency entry is “inactive”. With `O=c1[nH]c2ccccc2c2ccccc12`, the “activity, negative = inhibition” value was -12.9%. As to `O=C1NC(=O)c2cc(Nc3ccccc3)c(Nc3ccccc3)cc21`, the outcome was inactive. `CNC(=O)c1cc2c(cn1)[nH]c1ccccc12`: the “activity, negative = inhibition” value was -0.715%. With `CCCCCCCCCCCCCCCCCCOC[C@H](COP(=O)([O-])OCC[N+](C)(C)C)OC`, the “activity, negative = inhibition” value was -7.25%.

For `O=[N+]([O-])c1cccc2c(Br)[nH]nc12`, the “activity, negative = inhibition” value is 2.31%. Take `O=C(O)CCC(=O)N1CCCC1C(=O)O` (stereo not drawn): the outcome was inactive. Regarding `CC1=C(C(=O)O)N2C(=O)[C@@H](NC(=O)C(N)C3=CCC=CC3)[C@H]2SC1` (stereo partly drawn), the “activity, negative = inhibition” value was -7.72%. For the molecule `NC(N)=NC(N)=Nc1ccccc1`, the “activity, negative = inhibition” value is -13.3%. As to `CC(C)NCC(O)COc1ccc(CC(N)=O)cc1` (stereo not drawn), the “activity, negative = inhibition” value is -3.88%. Take `Cc1nc(N=Nc2cc(S(=O)(=O)O)c3cc([N+](=O)[O-])cc(S(=O)(=O)O)c3c2)c(COP(=O)(O)O)c(C=O)c1O`: the “activity, negative = inhibition” value was 2.77%.

Turning to `COC1(C2=NCCN2)COc2ccccc2O1` (stereo not drawn), the “activity, negative = inhibition” value was -32.9%. On to `CN(C)CCCc1cc(C(=O)Nc2ccc(-c3ccncc3)cc2)ccc1O`, for which the outcome was inactive.

Take `CCCCCCC/C=C\CCCCCCCCC(=O)O`: the “activity, negative = inhibition” value was -21.2%. Take `Nc1ncnc2c1ncn2C1CCCO1` (stereo not drawn): the result was inactive. Consider `CC(C)(C)NCC(O)COc1cccc2[nH]c(=O)[nH]c12` (stereo not drawn), for which the outcome was inactive.

`OC[C@H]1O[C@@H](n2cnc3cncnc32)[C@H](O)[C@@H]1O`: the “activity, negative = inhibition” value was -22.5%. `CCCCCC[C@@H]([C@@H](C)O)n1cnc2c(N)ncnc21`: the “activity, negative = inhibition” value is -8.6%. Consider `Cc1cc(Cn2cnc3c2C[C@@H](C(=O)O)N(C(=O)C(c2ccccc2)c2ccccc2)C3)ccc1N`, for which the outcome was inactive. As for `CCCCCCCCCC[Si](C)(C)CCC(=O)NC(Cc1ccc(C)cc1)c1ccccc1` (stereo not drawn), the result was inactive. As for `O=C(O)C1=CCCN(CCON=C(c2ccccc2)c2ccccc2)C1`, the outcome was inactive. Regarding `CCCCS(=N)(=O)CC[C@H](N)C(=O)O` (stereo partly drawn), the outcome was inactive. On the same count and under the same terms, the value for `CC(C)(C)c1cc(/C=C(\C#N)C(N)=S)cc(C(C)(C)C)c1O` was “inactive”; that for `COC(=O)C(N)Cc1ccc(Cl)cc1` (stereo not drawn) was “inactive”.

Take `N=C(N)SCCN`: the result was inactive.

For the molecule `COc1ccccc1N1CCN(CCCNc2c(C)c(=O)n(C)c(=O)n2C)CC1`, the result was inactive. In the case of `O=C(c1ccc2c(c1)OCCO2)N1CCCCC1`, the result was inactive.

Regarding `COc1ccc2c(c1)c(CC(=O)O)c(C)n2Cc1ccc(Cl)cc1`, the outcome was inactive. As for `Cc1cc2c(cc1Cl)N(C(=O)Nc1ccnc3ccccc13)CC2`, the “activity, negative = inhibition” value is -23.8%. As for `Nc1ccc(-c2ccc3ccccc3n2)cc1`, the “activity, negative = inhibition” value is -27.7%.

The values above are taken from PubChem BioAssay (NCATS).
